# Source: the supplement of paper PMC7411640
# Structures can show the parent of a compound that is named as a salt.
# Test system: MDA-MB-468
# Experiment: phospho-S6 immunofluorescence (DAPI-normalised), per-plate z-score; higher = higher phospho-S6 signal (less pathway suppression)
# Settings: 24 h
# Procedure: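 GPCR-targeted compound library (MedChemExpress HY-L006) tested on MDA-MB-468 PTEN-null TNBC cells in 384-well plates at 0.1, 1 or 10 uM, combined with vehicle, GDC0941 450 nM or lapatinib 1 uM, for 24 h. Phospho-S6 (S240/244) immunofluorescence normalised to DAPI and expressed as a per-plate z-score; values are the mean of biological triplicates.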
Structure (SMILES),phospho-S6 immunofluorescence (z-score) (co-treatment: GDC0941 450 nM),phospho-S6 immunofluorescence (z-score) (co-treatment: lapatinib 1 uM),phospho-S6 immunofluorescence (z-score) (co-treatment: vehicle)
O=C(Nc1ccc([N+](=O)[O-])cc1O)Nc1ccccc1Br (compound 10 µM),-1.44,0.89,-0.39
OCCOCCN1CCN(Cc2cccc(Oc3ccccc3)c2)CC1 (compound 10 µM),-0.36,0.35,-1.04
CC[C@H](C)[C@H](NC(=O)[C@H](Cc1ccc(O)cc1)NC(=O)[C@@H](NC(=O)[C@H](CCCNC(=N)N)NC(=O)[C@@H](N)CC(=O)O)C(C)C)C(=O)N[C@@H](Cc1c[nH]cn1)C(=O)N1CCC[C@H]1C(=O)O [Angiotensin (1-7)] (compound 10 µM),0.11,0.71,-0.4
Cc1cc(NC(=O)Nc2ccc(N(C)C)cc2)c2cc(F)cc(F)c2n1 (compound 10 µM),-2.07,-0.1,-2.06
COc1cc2nc(N3CCN(C(=O)c4ccco4)CC3)nc(N)c2cc1OC [Prazosin (hydrochloride)] (compound 10 µM),2.1,0.54,0.24
CC[C@@H](Nc1c(Nc2cccc(C(=O)N(C)C)c2O)c(=O)c1=O)c1ccc(C)o1 (compound 10 µM),0.29,-0.41,2.26
COc1ccccc1N1CCN(CCCCN2C(=O)c3ccccc3C2=O)CC1 [NAN-190 (hydrobromide)] (compound 10 µM),0.76,-0.29,0.19
Cc1cccc(C#Cc2ccccc2)n1 [MPEP (Hydrochloride)] (compound 10 µM),-0.92,0.68,-0.14
OCC1OC(n2cnc3c(NCCc4ccccc4)ncnc32)C(O)C1O (stereo not drawn) [N6-(2-Phenylethyl)adenosine] (compound 10 µM),0.87,1.11,0.72
C[C@H](NC(=O)CNC(=O)c1cccc(Cl)c1)c1ccccc1 (compound 10 µM),0.04,0.45,0.46
CN1CC2c3ccccc3Oc3ccc(Cl)cc3C2C1 (stereo not drawn) [Asenapine (maleate)] (compound 10 µM),0.37,-1.57,-0.61
CCOC(=O)c1ccc(-n2cc(Cc3cnc(OCC)nc3)c(=O)nc2SCc2ccc(F)cc2)cc1 (compound 10 µM),-3.26,-3.79,-4.85
NCCc1c[nH]cn1 [Histamine] (compound 10 µM),0,1.34,0.58
CCc1ccc(OCc2ccccc2C(=O)Nc2ccc3nc(C)cc(N)c3c2)cc1 (compound 10 µM),-5.98,-12,-10.4
COc1nc(C)nc(Cl)c1NC1=NCCN1 [Moxonidine] (compound 10 µM),0.49,0.68,0.7
O=S(=O)(c1ccccc1)c1cnc2c(N3CCNCC3)cccc2c1 (compound 10 µM),0.13,-2.25,0.76
NC(N)=Nc1nc(CSCCN/C=N/S(=O)(=O)c2ccc(Br)cc2)cs1 [Ebrotidine] (compound 10 µM),-4.2,-3.36,-1.7
COCc1nnc(N2CC(Oc3ccc(F)cc3Cl)C2)n1-c1ccc(OC)nc1 (compound 10 µM),-0.38,-0.91,-0.61
N#Cc1ccc2[nH]cc(CCCCN3CCN(c4ccc5oc(C(N)=O)cc5c4)CC3)c2c1 [Vilazodone] (compound 10 µM),0.37,0.11,1.24
Cc1ccc(C)c(OCCn2cc(C(=O)O)c3ccccc32)c1 (compound 10 µM),0.61,-0.34,-0.21
CNC(=O)[C@H]1O[C@@H](n2cnc3c(NCc4cccc(I)c4)nc(Cl)nc32)[C@H](O)[C@@H]1O (compound 10 µM),-1.27,-1.18,-2.34
Clc1ccccc1CN1CCc2sccc2C1 [Ticlopidine (hydrochloride)] (compound 10 µM),-1.14,-0.33,-0.63
O=C(O)CC1CCC2(CC1)CCN(c1cc(OC(F)(F)F)ccc1Cl)CC2 (compound 10 µM),0.09,0.11,0.22
C=CCc1ccccc1OCC(O)CNC(C)C (stereo not drawn) [Alprenolol (hydrochloride)] (compound 10 µM),0.45,-0.09,1.12
CN(C)CC/C=C1/c2ccccc2Sc2ccc(Cl)cc21 [Chlorprothixene] (compound 10 µM),0.1,-3.66,0.41
O=C(/C=C/c1ccc(Cl)cc1)N1CCC2(CC1)CN(Cc1ccc(Cl)c(Cl)c1)C(=O)O2 (compound 10 µM),-2.76,-2.4,-1.92
